# Assay results taken from PubChem BioAssay AID624133 (Broad Institute, 2012).
# Out of some 1,600 compounds screened, about 1,300 (81%) were called active. No rule for the calls is given here. The set was probably picked from earlier hits. Not all results are given here. Potency and affinity values are given separately.
# Assay: control 3'UTR Renilla luciferase suppression, dose response, counter-screen for Shn3 inhibitor project, cell-based, Clone20-Shn3RL, cherry-picked (AID 624133);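 also: 0% = neutral control wells and -100% = positive control wells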
# Details: Clone20-Shn3RL cells, Renilla luciferase luminescence, 24 h; at 35 µM (top of the series) unless noted
row,Compound,"activity change, negative = inhibition"
1,Cc1ccc(-n2cc(CNCCCn3ccnc3C)c(-c3ccc(F)cc3)n2)cc1,-91.7%
2,COC(=O)c1cn(NC(=O)c2cc([N+](=O)[O-])ccc2F)c(=O)c2ccccc12,354%
3,CC(C)c1ccc(Oc2cccc3c2S(=O)(=O)N(C2CCCC2)CC(COCc2ccccc2)O3)cc1 (stereo not given),273%
4,Cn1cccc1Cc1nnc(SCC(=O)NCCc2ccccc2)n1-c1ccc(F)cc1,275%
5,CCN(CC)S(=O)(=O)c1ccc(N(C)Cc2cccc(OC)c2OC)nc1,-40%
6,CCOC(=O)c1ccc(NC(=O)c2nc[nH]c2C(=O)NCCNC(=O)c2[nH]cnc2C(=O)Nc2ccc(C(=O)OCC)cc2)cc1,47.9%
7,Cc1cccc2c(C(=O)N3CCN(c4ccccn4)CC3)cc(-c3cccc(Br)c3)nc12,-100%
8,COc1ccccc1N1CCN(c2ncc(C(=O)N3CCN(c4cccc(Cl)c4)CC3)c3ccccc23)CC1,66.7%
9,CCOc1cc(C)c(S(=O)(=O)Nc2ccc3cn[nH]c3c2)cc1C,0%
10,Cc1ccc(NC(=O)C2CCCN(S(=O)(=O)c3c(C)noc3C)C2)cc1 (stereo not given),-19.4%
11,COc1ccc(C(=O)NCCN(C)C)c2nc3ccccc3cc12,66.5%
12,COc1ccccc1/C=C1\CCCC2=C1Nc1nnnn1C2c1ccccc1OC (stereo not given),-110%
13,CCn1c(C)cc(C(=O)COC(=O)c2ccccc2[N+](=O)[O-])c1C,-13.6%
14,COc1ccc(-c2nsc3c(N4CCCCC4C)ncnc23)cc1 (stereo not given),-16.7%
15,O=C(CN1C(=O)C2CCCCC2C1=O)NC1CCCc2ccccc21 (stereo not given),-10%
16,C[C@@H]1CN([C@@H](C)CO)C(=O)c2cc(NC(=O)Nc3ccc(F)cc3)ccc2O[C@@H]1CN(C)Cc1ccc(Oc2ccccc2)cc1,-20.8%
17,C[C@@H]1CCCCO[C@H](CN(C)Cc2ccccc2)[C@@H](C)CN([C@H](C)CO)C(=O)c2cc(NC(=O)c3ccccc3)ccc2O1,33.3%
18,CN(Cc1ccccc1)C(=O)c1cccc(NC(=O)Cc2ccc([N+](=O)[O-])cc2)c1,230%
19,CC(Oc1ccc(F)cc1)C(=O)N(CCC1=CCCCC1)c1c(N)n(Cc2ccccc2)c(=O)[nH]c1=O (stereo not given),-25%
20,COc1ccc2c(CC(=O)OCC(=O)N(C)c3c(N)n(Cc4ccccc4)c(=O)[nH]c3=O)coc2c1,-12.5%
21,COc1ccc(CN2CCC(C(=O)Nc3ccc(Oc4cccnc4)cc3)CC2)c(C)c1C,-75%
22,CC(C)(C)C(=O)Nc1cc(S(=O)(=O)N2CCCCC2)ccc1N1CCCCC1,50%
23,COc1cccc(-c2nc(NC3CCCC3)c3ccccc3n2)c1O,-22.7%
24,COc1ccc(-n2ncc3c(N4CCCCC4)ncnc32)cc1,-75%
25,CCn1cc(CNCc2cn(-c3ccccc3C)nc2-c2ccc(OC)c(F)c2)cn1,150%
